# Test results reported in the supplement of paper PMC8728848.
# Many of the other results were omitted from the sample, so the strongest signals are more common in it than they were.
# Tests used:
# Assay in all cases: glycan array binding signal (z-score within array); higher = stronger binding
# Details in all cases: glycan notation: IUPAC condensed, linker removed
# [1] = biological target: Fuc(a1-2)Gal(b1-3)GlcNAc(b1-3)[Gal(b1-4)GlcNAc(b1-6)]Gal(b1-4)Glc
# Outline: (§1)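 Glycan array data were curated from 3228 arrays in the Consortium for Functional Glycomics database and kept only where the protein sequence was available. Glycan names were converted to IUPAC-condensed notation, and columns mapping to the same glycan were averaged. The binding signal is a within-array Z-score, averaged across arrays of the same protein sequence at different concentrations or buffers and across linkers. Negative Z-scores can be read as non-binding.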
# [2] = biological target: Fuc(a1-2)Gal(b1-3)[Fuc(a1-4)]GlcNAc
# Outline: as §1
# [3] = biological target: Fuc(a1-2)Gal(b1-3)[Fuc(a1-4)]GlcNAc(b1-2)Man(a1-3)[Fuc(a1-2)Gal(b1-3)[Fuc(a1-4)]GlcNAc(b1-2)Man(a1-6)]Man(b1-4)GlcNAc(b1-4)[Fuc(a1-6)]GlcNAc(b1-4)[Fuc(a1-6)]GlcNAc
# Outline: as §1
# [4] = biological target: Fuc(a1-2)Gal(b1-4)GlcNAc(b1-3)[Fuc(a1-3)[Gal(b1-4)]GlcNAc(b1-6)]Gal(b1-4)Glc
# Outline: as §1
# [5] = biological target: Fuc(a1-2)Gal(b1-4)[Fuc(a1-3)]GlcNAc(b1-3)Gal(b1-4)[Fuc(a1-3)]GlcNAc(b1-3)Gal(b1-4)[Fuc(a1-3)]GlcNAc
# Outline: as §1
# [6] = biological target: Fuc(a1-2)[Gal(a1-3)]Gal(b1-4)GlcNAc(b1-3)GalNAc
# Outline: as §1
# [7] = biological target: Fuc(a1-3)[Gal(b1-4)]GlcNAc(b1-2)Man(a1-3)[Fuc(a1-3)[Gal(b1-4)]GlcNAc(b1-2)Man(a1-6)]Man(b1-4)GlcNAc(b1-4)GlcNAc
# Outline: as §1
# [8] = biological target: Gal(a1-3)Gal(b1-3)GlcNAc(b1-2)Man
# Outline: as §1
# [9] = biological target: Gal(a1-3)Gal(b1-3)GlcNAc(b1-6)GalNAc
# Outline: as §1
# [10] = biological target: Gal(a1-3)Gal(b1-4)GlcNAc(b1-6)GalNAc
# Outline: as §1
# [11] = biological target: Gal(b1-4)GlcNAc
# Outline: as §1
# [12] = biological target: Gal(b1-4)GlcNAc(b1-2)[Gal(b1-4)GlcNAc(b1-4)]Man(a1-3)[GlcNAc(b1-4)][Gal(b1-4)GlcNAc(b1-2)[Gal(b1-4)GlcNAc(b1-6)]Man(a1-6)]Man(b1-4)GlcNAc(b1-4)GlcNAc
# Outline: as §1
# [13] = biological target: Gal(b1-4)GlcNAc(b1-2)[Gal(b1-4)GlcNAc(b1-6)]Man(a1-6)[GlcNAc(b1-4)][Gal(b1-4)GlcNAc(b1-2)Man(a1-3)]Man(b1-4)GlcNAc(b1-4)GlcNAc
# Outline: as §1
# [14] = biological target: Gal(b1-4)GlcNAc(b1-3)Gal(b1-4)GlcNAc(b1-3)Gal(b1-4)GlcNAc(b1-3)Gal(b1-4)GlcNAc(b1-2)Man(a1-3)[Gal(b1-4)GlcNAc(b1-3)Gal(b1-4)GlcNAc(b1-3)Gal(b1-4)GlcNAc(b1-3)Gal(b1-4)GlcNAc(b1-2)Man(a1-6)]Man(b1-4)GlcNAc(b1-4)[Fuc(a1-6)]GlcNAc
# Outline: as §1
# [15] = biological target: Gal(b1-4)GlcNAc(b1-3)Gal(b1-4)GlcNAc(b1-3)Gal(b1-4)GlcNAc(b1-3)Gal(b1-4)GlcNAc(b1-3)Gal(b1-4)GlcNAc(b1-2)Man(a1-3)[Gal(b1-4)GlcNAc(b1-3)Gal(b1-4)GlcNAc(b1-3)Gal(b1-4)GlcNAc(b1-3)Gal(b1-4)GlcNAc(b1-3)Gal(b1-4)GlcNAc(b1-2)Man(a1-6)]Man(b1-4)GlcNAc(b1-4)[Fuc(a1-6)]GlcNAc
# Outline: as §1
# [16] = biological target: Gal(b1-4)GlcNAc(b1-3)GalNAc
# Outline: as §1
# [17] = biological target: Gal(b1-4)GlcNAc(b1-6)[Gal(b1-3)]GalNAc
# Outline: as §1
# [18] = biological target: Gal3S(b1-4)Glc
# Outline: as §1
# [19] = biological target: Gal6S(b1-4)Glc6S
# Outline: as §1
# [20] = biological target: GalNAc(b1-4)GlcNAc6S
# Outline: as §1
# [21] = biological target: GlcA(b1-6)Gal
# Outline: as §1
# [22] = biological target: GlcNAc(a1-4)Gal(b1-4)GlcNAc(b1-3)Gal(b1-4)Glc
# Outline: as §1
# [23] = biological target: GlcNAc(a1-4)Gal(b1-4)GlcNAc(b1-3)Gal(b1-4)GlcNAc(b1-3)Gal(b1-4)GlcNAc
# Outline: as §1
# [24] = biological target: GlcNAc(b1-3)Gal(b1-4)GlcNAc(b1-2)[GlcNAc(b1-3)Gal(b1-4)GlcNAc(b1-6)]Man(a1-6)[GlcNAc(b1-3)Gal(b1-4)GlcNAc(b1-2)Man(a1-3)]Man(b1-4)GlcNAc(b1-4)GlcNAc
# Outline: as §1
# [25] = biological target: GlcNAc(b1-3)Gal(b1-4)GlcNAc(b1-3)Gal(b1-4)GlcNAc(b1-3)Gal(b1-4)GlcNAc(b1-2)[GlcNAc(b1-3)Gal(b1-4)GlcNAc(b1-3)Gal(b1-4)GlcNAc(b1-3)Gal(b1-4)GlcNAc(b1-6)]Man(a1-6)[GlcNAc(b1-3)Gal(b1-4)GlcNAc(b1-3)Gal(b1-4)GlcNAc(b1-3)Gal(b1-4)GlcNAc(b1-2)Man(a1-3)]Man(b1-4)GlcNAc(b1-4)[Fuc(a1-6)]GlcNAc
# Outline: as §1
# [26] = biological target: GlcNAc(b1-3)Gal(b1-4)GlcNAc(b1-3)Gal(b1-4)GlcNAc(b1-3)Gal(b1-4)GlcNAc(b1-3)Gal(b1-4)GlcNAc(b1-2)Man(a1-3)[GlcNAc(b1-3)Gal(b1-4)GlcNAc(b1-3)Gal(b1-4)GlcNAc(b1-3)Gal(b1-4)GlcNAc(b1-3)Gal(b1-4)GlcNAc(b1-2)Man(a1-6)]Man(b1-4)GlcNAc(b1-4)GlcNAc
# Outline: as §1
# [27] = biological target: GlcNAc(b1-3)[GlcNAc(b1-6)]Gal(b1-4)GlcNAc
# Outline: as §1
# [28] = biological target: GlcNAc(b1-4)Gal(b1-4)GlcNAc
# Outline: as §1
binder,measurement,setting,value
Pwp2 (Candida glabrata) (protein) MGSSHHHHHHSSGLVPRGSHMASKNPVELNNVCTFPNDYGRIPGFTVLVGRLGLLISASDYKELLRYPGAFLIATQDTMTTSPNFELTGFPFFTGLYGLTVFPLDLLVELRGYFVPPNSGQYTFTLSDSDDAAIIFLGNPSAFPCGDLQNWPKPSEEDITVTDHLFPSRTLYLIEGVAYPMRIAYYNGIGAGRLNAAFIDPSGTRHTNWEGYIWQYDPCSTCTYS,glycan array binding signal (z-score),[1],-0.594
same,glycan array binding signal (z-score),[2],-0.451
same,glycan array binding signal (z-score),[3],6.32
same,glycan array binding signal (z-score),[4],0.384
same,glycan array binding signal (z-score),[5],-0.086
same,glycan array binding signal (z-score),[6],-0.603
same,glycan array binding signal (z-score),[7],2.54
same,glycan array binding signal (z-score),[8],-0.046
same,glycan array binding signal (z-score),[9],-0.526
same,glycan array binding signal (z-score),[10],-0.281
same,glycan array binding signal (z-score),[11],-0.286
same,glycan array binding signal (z-score),[12],-0.248
same,glycan array binding signal (z-score),[13],-0.569
same,glycan array binding signal (z-score),[14],3.91
same,glycan array binding signal (z-score),[15],1.62
same,glycan array binding signal (z-score),[16],-0.473
same,glycan array binding signal (z-score),[17],1.6
same,glycan array binding signal (z-score),[18],-0.429
same,glycan array binding signal (z-score),[19],-0.419
same,glycan array binding signal (z-score),[20],-0.448
same,glycan array binding signal (z-score),[21],-0.235
same,glycan array binding signal (z-score),[22],-0.466
same,glycan array binding signal (z-score),[23],-0.42
same,glycan array binding signal (z-score),[24],4.24
same,glycan array binding signal (z-score),[25],5.45
same,glycan array binding signal (z-score),[26],-0.549
same,glycan array binding signal (z-score),[27],-0.141
same,glycan array binding signal (z-score),[28],-0.446
